According to the supplement of paper PMC10498489:
Hit rate of the full screen: of about 2,300 compounds, about 330 (14%) showed activity. Only a sample is shown. A number with no mark means an inactive call.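 Rule for the calls: active = median modified Z-score above 1.96; inactive = 1.96 or below.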

Tested on: HepG2 Srxn1-GFP reporter cells (+30 nM CDDO-Me)
Assay: Srxn1-GFP intensity median modified Z-score relative to plate median; higher = stronger NRF2 / oxidative stress reporter activation, active = hit call of the paper
Settings: 10 µM; exposure time: 24h
Summary of the method: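 The per-plate modified Z-score of GFP intensity, taken as a median across replicates, is what each value represents. Three replicate plates of HepG2 Srxn1-GFP BAC reporter cells were exposed for 24 h to an NRF2 activator at 30 nM combined with compound at 10 μM (≤0.1% DMSO). Cytoplasmic GFP per cell was read from confocal images, excluding any with under 100 cells, and scaling used 1.4826 × median absolute deviation.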

| Structure (SMILES) | Srxn1-GFP intensity median modified Z-score |
| --- | --- |
| CCN(CC)CCNC(=O)COc1ccc(OC)cc1 [euspeclibcmpd2435] | -0.25 |
| CCCCCC(CC(O)=NO)C(=O)NC(C(=O)N1CCCC1CO)C(C)C (stereo not given) [euspeclibcmpd1993] | 11.7 (active) |
| COc1[nH]c(=N)nc2c1ncn2C1OC(CO)C(O)C1O (stereo not given) [euspeclibcmpd1835] | -0.349 |
| CC(=O)C1CCC2C3=CC=C4CC(=O)CC[C@@]4(C)C3CC[C@]12C (stereo not given in full) [euspeclibcmpd815] | 1.45 |
| CCc1cccc2c(C(=O)COC(=O)c3c4c(nc5ccccc35)CCC(C(C)(C)C)C4)c[nH]c12 (stereo not given) | 1.73 |
| CCc1oc2ccccc2c1C(=O)c1cc(Br)c(O)c(Br)c1 [euspeclibcmpd888] | 2.7 (active) |
| COc1cc(O)c(C(C)=O)c(O)c1 [euspeclibcmpd1561] | 1.48 |
| NC(=O)C1CC2CCCCC2N1c1cc(Cl)c(C(F)(F)F)cc1[N+](=O)[O-] (stereo not given) | 0.587 |
| CN[C@H]1C[C@@H](N)[C@H](O)[C@@H](O[C@@H]2O[C@H](CO)[C@@H]3OC4(O[C@@H]3[C@@H]2O)O[C@H](C(N)CO)[C@H](O)[C@H](O)[C@H]4O)[C@@H]1O (stereo partly drawn) [euspeclibcmpd1459] | -0.136 |
| COc1ccc2[nH]cc(CCNC(C)=O)c2c1 [euspeclibcmpd1720] | -0.164 |
| CC1(C)C(=O)C2C[C@@]3(O)C4=CC(=O)O[C@@H](c5ccoc5)[C@]4(C)CCC3[C@](C)(C2=O)[C@H]1CC(=O)O (stereo not given in full) [euspeclibcmpd1558] | -0.051 |
| CC(C)=CCC/C(C)=C/CO [euspeclibcmpd1453] | 2.94 (active) |
| COC(=O)[C@@]1(C)CCC[C@]2(C)c3ccc(O)c(C(C)C)c3CCC12 (stereo not given in full) [euspeclibcmpd1676] | 1.46 |
| CC[C@H]1OC(=O)C(C)[C@@H](O[C@H]2C[C@@](C)(OC)[C@@H](O)[C@H](C)O2)[C@H](C)[C@@H](O[C@@H]2O[C@H](C)C[C@H](N(C)C)[C@H]2O)[C@](C)(OC)CC(C)C(=O)C(C)[C@@H](O)[C@]1(C)O (stereo not given in full) [euspeclibcmpd669] | 1.56 |
| N=c1[nH]c(=O)c2ncn(COCCO)c2[nH]1 [euspeclibcmpd586] | 0.00752 |
| NC(CCC(=O)NC(CS)C(=O)NCC(=O)O)C(=O)O (stereo not given) [euspeclibcmpd132] | 1.19 |
| CC=C(C1=CC(=O)C=CC1=O)c1ccccc1 [euspeclibcmpd1643] | 1.51 |
| COc1cc(/C=C/C(=O)N2CC=CCC2=O)cc(OC)c1OC [euspeclibcmpd1434] | 1.01 |
| CCCCCCCCCCCCCCCCOP(=O)(O)OCC[N+](C)(C)C [euspeclibcmpd1120] | 1.47 |
| Cc1cc(C(=O)NCCCn2cncn2)no1 | 1.31 |
| COC1=CC(=O)C(C(=O)c2ccccc2)=CC1=O [euspeclibcmpd1986] | -0.559 |
| CCCOc1ccc2[nH]c(=NC(=O)OC)[nH]c2c1 [euspeclibcmpd575] | 5.09 (active) |
| CCN(CC)CCOC(=O)C1(C2CCCCC2)CCCCC1 [euspeclibcmpd90] | 2.86 (active) |
| Cc1c(NS(=O)(=O)C(C)C)c(=O)n(-c2ccccc2)n1C | 1.19 |

| Structure (SMILES) | Srxn1-GFP intensity median modified Z-score |
| --- | --- |
| CCNC(=O)CCC(N)C(=O)O (stereo not drawn) [euspeclibcmpd2170] | -0.00834 |
| O=C(CCBr)N1CCN(C(=O)CCBr)CC1 [euspeclibcmpd576] | 2.59 (active) |
| COc1ccc2c(c1)OCC(Cc1ccc(OC)c(O)c1)C2=O (stereo not given) [euspeclibcmpd1628] | 21.4 (active) |
| Nc1ccc(S(=O)(=O)c2ccc(N)cc2)cc1 [euspeclibcmpd82] | 0 |
| CC(=O)[C@@]1(O)CCC2C3=CC(Cl)=C4CC(=O)C5CC5[C@]4(C)C3CC[C@@]21C (stereo not given in full) [euspeclibcmpd1156] | -0.345 |
| O=C1OCCc2oc(O)cc21 [euspeclibcmpd1348] | 33 (active) |
| NCCOB(c1ccccc1)c1ccccc1 [euspeclibcmpd2465] | 7.48 (active) |
| NCCSSCCN [euspeclibcmpd2395] | -0.505 |
| Cc1c(Cl)cccc1Nc1ccccc1C(=O)O [euspeclibcmpd1068] | 4.04 (active) |
| C=CC1=C(C)c2cc3[nH]c(cc4[nH]c(cc5nc(cc1n2)=C(C)C5=CCC(=O)O)c(CCC(=O)O)c4C)c(C)c3=CC [euspeclibcmpd1059] | 0.562 |
| CC1CC[C@@]23CC[C@]4(C)[C@@](CCC5[C@@]6(C)CCC(=O)C(C)(C)C6CC[C@]54C)(OC2=O)C3C1C (stereo not given in full) [euspeclibcmpd1366] | -0.221 |
| CN(C)c1ccc(C(=C2C=CC(=[N+](C)C)C=C2)c2ccc(N(C)C)cc2)cc1 [euspeclibcmpd139] | 8.6 (active) |
| CCOc1ccc2ccccc2c1C(=O)NC1C(=O)N2C1SC(C)(C)C2C(=O)O (stereo not drawn) [euspeclibcmpd2391] | -0.175 |
| N=c1[nH]c(=O)c2ncn(CCC(CO)CO)c2[nH]1 [euspeclibcmpd464] | 0.273 |
| O=C1C(CCC(O)c2ccc(F)cc2)[C@@H](c2ccc(O)cc2)N1c1ccc(F)cc1 (stereo not given in full) [euspeclibcmpd714] | 1.03 |
| CC(C)C1CCC(C(=O)NC(Cc2ccccc2)C(=O)O)CC1 (stereo not given) [euspeclibcmpd675] | -0.338 |
| N#CCC(=O)NN [euspeclibcmpd1098] | 3.08 (active) |
| CC(C)(CO)C(=O)C(O)NCCC(=O)NCCSSCCNC(=O)CCNC(=O)C(O)C(C)(C)CO (stereo not given) [euspeclibcmpd1231] | -0.621 |
| O=Cc1ccccc1O[C@@H]1O[C@H](CO)[C@H](O)[C@@H](O)[C@H]1O [euspeclibcmpd1574] | 0.476 |
| Cc1ccc2c(Cl)cc(Cl)c(O)c2n1 [euspeclibcmpd1014] | -0.191 |
| Cc1ccc(-n2c(C)cc(C(=O)COC(=O)C3CC4C=CC3C4)c2C)cc1C (stereo not given) | 0.589 |
| N=c1[nH]c2c(c(=O)[nH]1)N(C=O)C(CNc1ccc(C(=O)NC(CCC(=O)O)C(=O)O)cc1)CN2 (stereo not given) [euspeclibcmpd2313] | -0.0509 |
| C=CCOC(=O)C1=C(C)NC(C)=C(C(=O)OCC=C)C1/C=C/c1ccccc1 | 4.92 (active) |
| CC1(C)C2CCC1(CS(=O)(=O)O)C(=O)C2=Cc1ccc(C=C2C(=O)C3(CS(=O)(=O)O)CCC2C3(C)C)cc1 [euspeclibcmpd1829] | 1.49 |

| Structure (SMILES) | Srxn1-GFP intensity median modified Z-score |
| --- | --- |
| CCOC(=O)c1c(NC(=O)COC(=O)C(C)NC(N)=O)sc(C(C)=O)c1C (stereo not given) | 1.26 |
| CCc1c2c(nc3ccc(OC(=O)N4CCC(N5CCCCC5)CC4)cc13)-c1cc3c(c(=O)n1C2)COC(=O)C3(O)CC (stereo not given) [euspeclibcmpd1960] | -0.421 |
| CN1CCN(CCCN2c3ccccc3Sc3ccc(C(F)(F)F)cc32)CC1 [euspeclibcmpd306] | 0.328 |
| CON=C(C(=O)NC1C(=O)N2C(C(=O)O)=C(CSC(=O)c3ccco3)CSC12)c1csc(=N)[nH]1 (stereo not given) [euspeclibcmpd692] | -0.296 |
| NC(=O)CCC(NC(=O)C(N)CO)C(=O)O (stereo not given) [euspeclibcmpd2427] | -0.15 |
| Cc1nc(=N)c(C[n+]2csc(CCO)c2C)c[nH]1 [euspeclibcmpd454] | -0.15 |
| CNS(=O)(=O)Cc1ccc2[nH]cc(CCN(C)C)c2c1 [euspeclibcmpd759] | -0.145 |
| CC(=O)O[C@H]1C[C@@H](OC(C)=O)C(C)(C)C2CC(=O)[C@]3(C)C(CC[C@@]4(C)[C@H](c5ccoc5)OC(=O)C5O[C@]543)[C@]21C (stereo not given in full) [euspeclibcmpd1589] | 0.448 |
| O=C1[O][Bi]([OH])[O]c2ccccc21 [euspeclibcmpd2458] | 0.155 |
| CC1(C)C2CC[C@]3(C)C(C(=O)C=C4C5C[C@@](C)(C(=O)O)CC[C@]5(C)CC[C@]43C)[C@@]2(C)CC[C@@H]1O (stereo not given in full) [euspeclibcmpd1147] | -1.35 |
| O=C(O)CN1C(=O)c2cccc3cccc(c23)C1=O [euspeclibcmpd433] | 2.2 (active) |
| CCCCNC(=O)c1ccc(NC(C)=O)cc1 | 0.99 |
| CCCCCCc1ccc(O)cc1O [euspeclibcmpd2121] | 3.73 (active) |
| CO[C@H]1/C=C/O[C@@]2(C)Oc3c(C)c(O)c4c(O)/c(c(=CNN5CCN(C)CC5)c(O)c4c3C2=O)=N\C(=O)/C(C)=C\C=C\C(C)[C@H](O)[C@@H](C)[C@@H](O)[C@@H](C)[C@@H](OC(C)=O)[C@@H]1C (stereo not given in full) [euspeclibcmpd263] | -0.401 |
| COC(=O)CCC(C)C1CCC2C3CC[C@@H]4C[C@H](O)CC[C@]4(C)C3C[C@H](O)[C@]12C (stereo not given in full) [euspeclibcmpd1611] | -0.0244 |
| COc1ccc2cc1Oc1ccc(cc1)C[C@H]1c3cc(c(OC)cc3CCN1C)Oc1c(OC)c(OC)cc3c1[C@H](C2)N(C)CC3 [euspeclibcmpd1476] | 21.7 (active) |
| CN(C/C=C/c1ccccc1)Cc1cccc2ccccc12 [euspeclibcmpd791] | 0.553 |
| NCCC[C@H](N)CC(=O)NC1CNC(=O)C([C@H]2C[C@H](O)NC(N)=N2)NC(=O)C(C=NC(N)=O)NC(=O)[C@H](CO)NC(=O)[C@H](CO)NC1=O (stereo not given in full) [euspeclibcmpd994] | -0.33 |
| OC[C@H]1O[C@@H](Oc2ccc(Cl)cc2)[C@H](O)[C@@H](O)[C@H]1O | 1.18 |
| Nc1ccc(S(=O)(=O)N=c2cnc3ccccc3[nH]2)cc1 [euspeclibcmpd2157] | 0.000648 |
| C=CCSCC(N)C(=O)O (stereo not given) [euspeclibcmpd1339] | -0.44 |
| CN(CCOc1ccc(Cc2sc(=O)[nH]c2O)cc1)c1ccccn1 [euspeclibcmpd2243] | 0.517 |
